Activity calls are given as the source filed them. The calls were made as follows: active = hit-call score of the fitted dose curve at least 0.9, where 1 is the maximum; inactive = score below 0.9.

Read-out in the test: Monocyte Chemoattractant Protein-1 (MCP1), CCL2 (gene 6347)
The experiment in a line: BSK_LPS_MCP1: BioMAP Diversity Plus: LPS Assay for Monocyte Chemoattractant Protein-1 (MCP1) Biomarker Activity (AID 2283081).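 As to AC50: co-culture stimulated with LPS.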 The following applies: primary human HUVEC with PBMC; actives raise or lower the signal. How it is done: BSK_LPS is a cell-based, multiplexed-readout assay that uses umbilical vein endothelium and peripheral blood mononuclear cells, a human vascular primary cell co-culture, with measurements taken at 24 hours after chemical dosing in a 96-well plate.BSK_LPS_MCP1 is an assay component measured in the BSK_LPS assay. It measures MCP-1 antibody related to regulation of gene expression using ELISA technology.Data from the assay component BSK_LPS_MCP1 was analyzed into 1 assay endpoint. This assay endpoint, BSK_LPS_MCP1, was analyzed with bidirectional fitting relative to DMSO as the negative control and baseline of activity. Using a type of binding reporter, gain or loss-of-signal activity can be used to understand changes in the signaling as they relate to the gene CCL2. Furthermore, this assay endpoint can be referred to as a primary readout, because this assay has produced multiple assay endpoints where this one serves a signaling function. To generalize the intended target to other relatable targets, this assay endpoint is annotated to the cytokine intended target family, where the subfamily is chemotactic factor.
The levels of cell surface (or secreted, indicated by the prefix "s") biomarker endpoints were measured by ELISA. Overt cytotoxicity to cells in confluent adherent cultures (all systems other than the BT system) was assessed by measuring total protein levels using sulforhodamine B (SRB) staining in parallel cultures at the time of biomarker measurements, indicated as SRB endpoints. For proliferation assays for adherent cell types, individual cell types are cultured at sub-confluence and relative cell numbers quantified by SRB staining at time points optimized for each system (48 h: 3C and CASM3C systems; 72 h: BT and HDF3CGF systems; 96 h: SAg system). SRB was performed by staining cells with 0.1% SRB after fixation with 10% TCA and reading wells at 560 nm.Viability and proliferation of PBMC (T cells) was quantified by Alamar Blue reduction for the SAg and BT systems. For PBMC viability (referred to as PBMC Cytotoxicity within the assay endpoint names), cells were plated (75,000/well in a 96-well plate) and then chemical samples added for 1 h before addition of activators, SEB and TSST-1 (20 ng/mL final concentration each). Cells were incubated for 90 h. Then, Alamar Blue (20 uL/well) (Invitrogen, Cat DAL1100) was added for 6 h, and the plates were read with a fluorescence microplate reader at 546/580 nm (excitation/emission). For PBMC proliferation, cells were plated and activated as above but incubated for only 16 h prior to addition of Alamar Blue. Plates were read after 6 h.
As for `COCCOc1cc2cc(C(=O)NC3CCN(C(C)C)CC3)n(CC(=O)Nc3ccc(Cl)cn3)c2cn1`, the result was inactive.

For the molecule `Fc1ccccc1[C@@H](F)COC1CCC(Nc2ncnc3[nH]ncc23)CC1` (stereo not given in full), the AC50 (commonly the concentration at which the activity in the assay is half-maximal) is 30.3 µM (active).

As to `CCCCC(CC)COC(=O)c1ccc(C(=O)OCC(CC)CCCC)cc1` (stereo not given), the outcome was inactive.

On to `O=C(O)c1cc(N=Nc2ccc(S(=O)(=O)Nc3ccccn3)cc2)ccc1O`, for which the outcome was inactive.

For `COc1ccc(/C=C/S(=O)(=O)NC(=O)c2ccc(C)cc2Cl)cc1`, the outcome was inactive.

Consider `Cc1[nH]cnc1C[C@H]1CCc2c(C)c3ccccc3n2C1=O`, for which the AC50 was 27 µM (active).

In the case of `COC(=O)c1ccccc1O`, the outcome was inactive.

With `Nc1cccc(N)c1`, the result was inactive.

As for `CN(C)c1ccc(Cc2ccc(N(C)C)cc2)cc1`, the outcome was inactive.

In the case of `COc1ccc(-n2nc(C(F)F)cc2-c2ccc(S(C)=O)cc2)cc1` (stereo not given), the result was inactive.

Consider `C=CCCCCCCCCC(=O)O`, for which the outcome was inactive.

Turning to `CC(C)CCO`, the outcome was inactive.

As to `Cc1ccc(S(=O)(=O)O)cc1C`, the outcome was inactive.

`CC(C)=CCC/C(C)=C\CO`: the outcome was inactive.

As to `CNS(=O)(=O)c1cc(C(=O)N2CCC(CCN3C4CCC3CC(n3c(C)nc5ccccc53)C4)(c3cccc(F)c3)CC2)c(Cl)cc1F` (stereo not given), the AC50 is 24.2 µM (active).

As for `O=C1CCC(N2C(=O)c3ccccc3C2=O)C(=O)N1` (stereo not given), the outcome was inactive.

Consider `Oc1ccc2c(c1)-c1ccccc1C2`, for which the outcome was inactive.

As to `CCCN(C1CCN(C(=O)C2CCNCC2)CC1)[C@@H]1CCc2ccc(OC)cc2C1`, the result was inactive.

With `O=C(O)c1cccc(Oc2ccccc2)c1`, the outcome was inactive.

For `CCn1nc(Cc2ccccc2)cc1C1CCN(C[C@H]2C[C@H](N(C)[C@@H](C(=O)O)C(C)C)C[C@@H]2c2cccc(F)c2)CC1`, the result was inactive.

`CCCCC(CC)COC(=O)CCCCCCCCC(=O)OCC(CC)CCCC` (stereo not given): the result was inactive.

Regarding `O=C(O)CC(O)C(=O)O` (stereo not given), the result was inactive.

Consider `COc1ccc2sc(C(=O)Nc3nnn[nH]3)c(OC(C)C)c2c1`, for which the AC50 was 19.8 µM (active).

Turning to `CCN(C(=O)c1cc(C)cc(OC[C@H](C)Nc2ccncc2)c1)C(C)C`, the outcome was inactive.

In the case of `Cn1cnc([N+](=O)[O-])c1Sc1ncnc2nc[nH]c12`, the outcome was inactive.

On to `CC(C)=CCC/C(C)=C/CO`, for which the outcome was inactive.

Turning to `CCCCCCCCCCCCc1ccccc1`, the outcome was inactive.

As to `C1=CCCC=CCCC=CCC1`, the result was inactive.

On to `CCCC(=O)OCC`, for which the result was inactive.

Take `CCC(C)(C)C(=O)O[C@H]1C[C@@H](C)C=C2C=C[C@H](C)[C@H](CC[C@@H]3C[C@@H](O)CC(=O)O3)[C@H]21`: the AC50 is 30.5 µM (active).

For `COCCOCCOCCOC`, the result was inactive.

For `CC(C)CCCCCCCOC(=O)CCCCC(=O)OCCCCCCCC(C)C`, the result was inactive.

As to `CC(=O)OCCC(C)C`, the outcome was inactive.

For the molecule `CCCCCCCCCCCCCCCO`, the result was inactive.

Turning to `CCOCCO`, the result was inactive.

On to `CC(=O)OC[C@H]1O[C@@](COC(C)=O)(O[C@H]2O[C@H](COC(C)=O)[C@@H](OC(C)=O)[C@H](OC(C)=O)[C@H]2OC(C)=O)[C@@H](OC(C)=O)[C@@H]1OC(C)=O`, for which the result was inactive.

In the case of `O=C(O)c1cccc(N(Cc2cccnc2)c2ccc(OC(F)F)c(OC(F)F)c2)c1`, the AC50 was 10.7 µM (active).

Take `COC(=O)c1c(Cl)c(Cl)c(C(=O)OC)c(Cl)c1Cl`: the result was inactive.

In the case of `CC(C)(O)c1coc(S(=O)(=O)NC(=O)Nc2c3c(cc4c2CCC4)CCC3)c1`, the outcome was inactive.

Take `CC(C)CCCCCCOC(=O)c1ccc(C(=O)OCCCCCCC(C)C)c(C(=O)OCCCCCCC(C)C)c1`: the outcome was inactive.

These data come from PubChem BioAssay (EPA / NIEHS).
